Bioassay records deposited in PubChem BioAssay by National Center for Advancing Translational Sciences (NCATS).
Compounds with a hit are over-represented: about 2.7% of the library has one in this group of screens.
S2 tox: viability counter-screen for ATXN expression inhibitors | S2 cells (HEK-293 line with an ATXN2-luciferase reporter) viability, CellTiter-Fluor protease fluorescence, 24 h | Potency, µM (titrated, usually from 56.7 µM), actives largely listed as cytotoxic | 400,000 compounds, 0.49% hits; note: nearly all actives have a fitted effect of over 40% in size
ATXN2 expr inh: inhibitors of ATXN2 expression; HEK-293 ATXN2-luciferase reporter, luminescence, 24 h; Potency, µM (titrated, usually from 57 µM), without a hit: top-dose activity change, negative = inhibition, actives largely listed as inhibitors; 360,000 compounds, 0.72% hits; AID 1745845; note: % is set by controls: 0 for no effect and ±100 for the full control effect; nearly all actives have a fitted effect of over 55% in size
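qHTS (up to 57 uM final) was run with 24 h compound exposure of reporter cells at 37 °C. Each well was multiplexed: SteadyGlo luminescence measured ATXN2-luciferase expression after a fluorogenic Gly-Phe-AFC viability readout (25 uM final).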
TGFb SMAD3 inh: inhibitors of TGF-b signaling. 410,000 compounds, 1.2% hits. AID 588855. Potency, µM (top dose mostly 46.1 µM), inactives show at the top dose activity, negative = inhibition, usual class: inhibitors. HepG2 CAGA-GFP TGF-b/SMAD3 reporter, GFP fluorescence, 18 h; TGF-beta stimulated, 500 pg/mL final; note: % is set by controls: 0 for no effect and ±100 for the full control effect; nearly all actives have a fitted effect of over 65% in size
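Using HEPG2 CAGA-GFP reporter cells at 1000 cells/well, we pinned test compounds, stimulated with recombinant TGF-beta (500 pg/mL final) and measured total well GFP after 18 h.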
HepG2 viability: kills HepG2 cells in TGF-b inhibitor counter-screen; HepG2 CAGA-GFP viability, ATP luminescence, 18 h; Potency, µM (titrated, usually from 46.1 µM), inactives show top-dose activity change, negative = cytotoxicity, usual class: cytotoxic; 410,000 compounds, 0.76% hits
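CellTiter-Glo luminescence gave cytotoxicity after 18 hours at 37 degrees C. The cells were HepG2 CAGA-GFP in 1% FBS DMEM, stimulated with 500 pg/mL TGF-beta after compound addition. %Activity was normalised to no-cell wells (complete cell-killing) and DMSO (no toxicity), and curves were fitted and classified.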
12-LOX inh: ALOX12 (human) lipoxygenase inhibition; P18054; purified 12hLO, xylenol orange hydroperoxide absorbance; Potency, µM (highest dose often 108 µM), inactives show top-dose activity change, negative = inhibition, hits mostly inhibitors; 580,000 compounds, 1.1% hits; note: % is set by controls: 0 for no effect and ±100 for the full control effect
Target sequence (P18054 whole entry, looked up): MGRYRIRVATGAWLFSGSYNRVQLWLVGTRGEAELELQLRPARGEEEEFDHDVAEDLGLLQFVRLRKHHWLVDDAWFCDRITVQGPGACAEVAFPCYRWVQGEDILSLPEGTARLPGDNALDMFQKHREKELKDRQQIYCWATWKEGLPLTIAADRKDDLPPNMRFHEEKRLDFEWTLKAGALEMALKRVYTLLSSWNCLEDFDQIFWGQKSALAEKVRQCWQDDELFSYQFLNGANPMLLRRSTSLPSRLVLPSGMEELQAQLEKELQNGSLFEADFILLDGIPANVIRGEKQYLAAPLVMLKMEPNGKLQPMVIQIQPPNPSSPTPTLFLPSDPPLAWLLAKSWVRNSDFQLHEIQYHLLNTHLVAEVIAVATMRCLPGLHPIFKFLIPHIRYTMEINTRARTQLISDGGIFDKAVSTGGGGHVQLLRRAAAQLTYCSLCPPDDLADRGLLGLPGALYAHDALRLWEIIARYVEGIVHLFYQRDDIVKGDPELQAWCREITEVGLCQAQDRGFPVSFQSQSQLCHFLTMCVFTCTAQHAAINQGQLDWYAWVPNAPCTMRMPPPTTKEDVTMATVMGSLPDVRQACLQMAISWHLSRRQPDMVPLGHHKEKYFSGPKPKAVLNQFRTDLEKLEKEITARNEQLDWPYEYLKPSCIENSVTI
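Hydroperoxide product was detected by ferrous iron/xylenol orange as the 573 to 405 nm absorbance ratio. Arachidonic acid at 40 uM (final) was turned over for 30 min at room temperature by 150 nM human 12hLO, pH 7.0 Hepes buffer, after 15 min compound preincubation.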
The depositor's hits bear a star; i = inactive; ? = inconclusive; · = no result given; ! = not active in a repeat; [ ] = dose if it differs, or a comment. Calls come from the whole dose curve; as a rule, active = well fitted curve in the direction sought with a large enough effect; inconclusive = small, poorly fitted or top-dose-only effect, or another doubt; inactive = no such curve, though single readings can be large; an effect the other way counts as inactive or inconclusive. Potency is the fitted concentration of half-maximal effect.

SMILES	S2 tox	ATXN2 expr inh	TGFb SMAD3 inh	HepG2 viability	12-LOX inh
CC(=O)c1c(C(C)=O)c(C)n(NC(=O)c2ccccc2Cl)c1C	i	-8.4%	29.0%	3.8%	-31.4%
COc1ccc(-n2nc([N+](=O)[O-])c(=NCCc3ccc(OC)c(OC)c3)n2O)cc1	i	-22.9%	-31.2%	15.8µM*	-6.2%
Cc1cc(=O)n2cn[nH]c2n1	i	7.6%	-0.2%	-5.0%	-19.8%
Cc1ccc(NC(=O)Nc2ccc3nc(N4CCN(C)CC4)cc(C)c3c2)cc1C	i	11.4%	24.5%	-19.8%	?
Cc1ccc(Cl)c(OCc2n[nH]c(=S)n2C)c1	·	·	·	·	31.6µM*
O=C(Nc1cc(S(=O)(=O)N2CCCCC2)ccc1Cl)c1ccccc1NS(=O)(=O)c1ccc(F)cc1	?	?	3.55µM*	-29.0%	?
O=C(NCC1(N2CCOCC2)CCCCC1)c1cccc(NC(=O)c2cccs2)c1	·	·	·	·	-14.4%
NNc1cccc(S(=O)(=O)c2cccc(NN)c2)c1	·	·	·	·	11.2µM*
CCCCN1C(=O)C(O)=C(C(C)=O)C1c1ccccc1 (configuration not stated)	i	-1.9%	-2.0%	12.3%	·
CC(C)c1ncncc1C(=O)NCCNc1cnccn1	·	·	·	·	8.5%
Cc1ccc(NS(=O)(=O)c2cc([N+](=O)[O-])ccc2NNC(=S)Nc2cc(C)ccc2C)c(C)c1	15.8µM*	20µM*	?	-71.7%	25.1µM*
CC(C)NC(=O)Nc1ccc2c(c1)C(=O)N([C@H](C)CO)C[C@H](C)[C@@H](CN(C)Cc1ccc(C(F)(F)F)cc1)OCCCC[C@H](C)O2	·	?	15.8µM*	-35.9%	-22.8%
Cc1cccc(N2CCN(C(=O)CS(=O)(=O)c3cccc4nsnc34)CC2)c1C	i	2.6%	5.2%	-10.4%	-6.8%
CCCN1CCC(NCc2cn(C)nc2-c2ccc(Oc3ccccc3)cc2)CC1	?	·	?	1.26µM*	-9.9%
CCN1CCN(CCCNC(=O)c2ccc3c(c2)sc2nc(-c4ccc(C)cc4)cn23)CC1	·	·	-89.7%	-98.9%	?
CC(C)(C)OC(=O)COc1cc(OCC(=O)OC(C)(C)C)c2c(=O)cc(-c3ccccc3)oc2c1	20µM*	20µM*	?	-87.9%	-12.1%
Cc1cc(C)c(C#N)c(SCCS(=O)(=O)Cc2ccc(Cl)cc2)n1	i	-15.7%	14.1µM*	-5.1%	424.2%
COC(=O)CNC(=O)C(c1ccccc1)c1ccccc1	·	·	·	·	2.5%
O=C(NCc1c[nH]c2ncccc12)c1ccccc1	·	·	·	·	2.3%[176 µM]
Oc1cccc(-c2c3nc(c(-c4cccc(O)c4)c4ccc([nH]4)c(-c4cccc(O)c4)c4nc(c(-c5cccc(O)c5)c5ccc2[nH]5)CC4)C=C3)c1	7.08µM*	-1.5%	·	·	3.61µM*
CCS(=O)(=O)N1CCc2cc(C(=O)N3CCN(c4cccc(C(F)(F)F)c4)CC3)ccc21	?	?	11.2µM*	-32.4%	?
CC(C)(C)c1ccc(-c2cc(C[C@H]3CNCC[C@H]3CC(=O)NCc3cccnc3)no2)cc1	·	·	·	·	28.2µM*
COc1ccc(C(=O)C=CNNC(=O)c2ccc(Cl)cc2)cc1	?	?	12.6µM*	-31.3%	?
O=C(CSc1ccc2ccccc2n1)N(C1CC1)C1CCS(=O)(=O)C1 (configuration not stated)	·	·	·	·	10.4%
O=C(O)c1cc(N2N=C(C(F)(F)F)/C(=C/C=C/c3ccco3)C2=O)ccc1Cl	?	-36.2%[11.3 µM]	14.8%	-2.5%	5.62µM*
SMILES	S2 tox	ATXN2 expr inh	TGFb SMAD3 inh	HepG2 viability	12-LOX inh
CC(=O)c1ccc(N2CCN(C(=O)c3noc4c3CCc3sccc3-4)CC2)cc1	·	·	·	·	-14.0%
CCCSc1ccccc1C(=O)NC(C)(C)C	·	·	·	·	0.5%
C[C@H](CO)N1C[C@H](C)[C@H](CN(C)C)Oc2ccc(NS(=O)(=O)c3ccc(F)cc3)cc2CC1=O	i	2.3%	1.4%	0.2%	1.8%
COc1ccc(/C=C2\Oc3cc(OS(=O)(=O)c4ccc(OC)cc4)ccc3C2=O)cc1	·	·	·	·	-5.5%
Cc1ccc(C)n1-c1nc(=S)[nH][nH]1	i	4.0%	-5.6%	-3.3%	4.47µM*
COc1cccc2c1C(=O)c1c(O)c3c(c(O)c1C2=O)C[C@@](O)(C(=O)CO)C[C@@H]3O[C@@H]1C[C@H](N)[C@H](O)[C@H](C)O1	·	·	·	·	0.0%
Cc1ccc(C(=O)COC(=O)c2ccccc2-c2ccccc2)cc1C	·	·	·	·	20.6%
COc1ccc(Nc2nc3ccccc3c3nnc(C)n23)cc1Cl	i	-3.5%	-0.3%	-18.1%	3.16µM*
N#CC(=C1Nc2ccccc2S1)c1ccnc(OCc2ccc(CN3CCOCC3)cc2)n1	·	0.0137µM*	·	·	-6.3%[57.4 µM]
CC(C)NC[C@@H](C(=O)N1CCN(c2ncnc3c2[C@H](C)C[C@H]3O)CC1)c1ccc(Cl)cc1	·	19.3µM*	·	·	1.2%[57.4 µM]
COc1cc(CNC2CCCC2)cc(Cl)c1OCc1ccccc1F	·	20µM*	?	11.2µM*	-28.8%
CC(C)COc1ccc(C(=O)N2CCCCC2CCN2CCCCCC2)cc1 (configuration not stated)	·	·	·	·	7.08µM*
CC1CN(CCCCSc2ccc(Cl)cc2)CC(C)O1 (configuration not stated)	i	-25.8%	?	-19.2%	1.78µM*
